Bioassay records (PubChem)
Compounds with a hit are over-represented: about 7.9% of the library has one in this group of screens.
SW480 rereplic – inducers of DNA re-replication in SW480 colon cancer cells. SW480 DNA re-replication, Hoechst DNA content imaging, 48 h. Potency, µM (highest dose often 46.1 µM), without a hit: at the top dose re-replication activation, usual class: activators. actives 1.8% (n = 340,000); also: % of control where 0% means no effect; nearly all actives have a fitted effect of over 55% in size
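Image-based read-out: total Hoechst fluorescence of nuclei (405 nm excitation, 500-530 nm emission), with hits raising the fraction of high-intensity nuclei. SW480 colon cells incubated 48 hr with compounds at 37 C.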
HT1080NT lethal – kills 2HG-producing HT-1080-NT fibrosarcoma cells. AID 686970. actives 1.6% (n = 360,000). Potency, µM (highest dose often 46.1 µM), for the others: at the top dose activity, negative = less viability, most hits filed as cytotoxic. HT-1080-NT fibrosarcoma viability, CellTiter-Glo ATP luminescence, 48 h;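 also: NT is the 2HG producing partner of a matched IDH1 knockdown line; 0% = DMSO-treated cells and -100% = media-only wells without cells; nearly all actives have a fitted effect of over 55% in size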
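Toxicity toward the 2HG-producing NT line was scored as %Activity, normalised to DMSO and no-cell wells, from CellTiter-Glo luminescence after 48 hours' treatment.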
HT1080 IDH1KD tx – HT-1080 IDH1 knockdown cell toxicity (counter line); actives 2% (n = 360,000); HT-1080 IDH1 knockdown viability, ATP luminescence, 48 h; Potency, µM (doses to about 46.1 µM), for the others: at the top dose activity, negative = toxicity, usual class: cytotoxic;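 also: 0% = DMSO wells and -100% = cell-free medium wells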
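CellTiter-Glo luminescence after 48 h compound exposure at 37 degrees C of IDH1-knockdown HT-1080 cells in 5% FBS RPMI. %Activity scaled between DMSO wells and cell-free media wells, with curves fitted and assigned curve classes.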
MCF10A rereplic – inducers of DNA re-replication in MCF 10A breast cells; MCF 10A DNA re-replication, Hoechst nuclear intensity, 48 h; Potency, µM (series often up to 46.1 µM), for inactives: top-dose activity, positive = re-replication, most hits filed as activators; actives 2.9% (n = 350,000); also: % of control where 0% means no effect; nearly all actives have a fitted effect of over 50% in size
KB-3-1 tox – kills parental KB-3-1 adenocarcinoma cells | KB-3-1 viability, CellTiter-Glo ATP luminescence, 72 h | AID 1347075 | Potency, µM (doses to about 46.1 µM), actives largely listed as cytotoxic | actives 1.4% (n = 400,000); also: % is scaled to controls: 0 for no effect and ±100 for the full control effect; nearly all actives have a fitted effect of over 60% in size
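Viability of parental KB-3-1 cells, measured by CellTiter-Glo luminescence, followed a 72 h incubation at 37 °C with pinned compounds in phenol-red-free DMEM containing 10% FBS.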
KB-V1 MDR tox – kills drug-selected multidrug resistant KB-V1 cells | KB-V1 MDR cells viability, CellTiter-Glo, 72 h | Potency, µM (top dose mostly 46.1 µM), most hits filed as cytotoxic | actives 3.4% (n = 400,000) | AID 1347076; also: % is scaled to controls: 0 for no effect and ±100 for the full control effect; nearly all actives have a fitted effect of over 60% in size
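Readout: CellTiter-Glo luminescence, 10 min after addition. Cells: KB-V1 MDR subline, 72 h at 37 degrees C with compound. Analysis: corrected, normalized data fitted to concentration-effect curves.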
An asterisk follows results filed as active; i = inactive; ? = inconclusive; · = not tested or not shown; ! = not confirmed by another sample. Calls follow the shape of the dose curve; as a rule, active = well fitted curve in the direction sought with a large enough effect; inconclusive = small, poorly fitted or top-dose-only effect, or another doubt; inactive = no such curve, though single readings can be large; an effect the other way counts as inactive or inconclusive. Potency is read from the fitted curve at half-maximal effect.

SMILES | SW480 rereplic | HT1080NT lethal | HT1080 IDH1KD tx | MCF10A rereplic | KB-3-1 tox | KB-V1 MDR tox
CCCCOc1ccc(CSCCN=C(N)N)cc1 | ? | ? | 26µM* | ? | i | i
CCN(CC)C(=O)CSc1nc2cc3c(cc2c(=O)n1Cc1ccc(OC)cc1)OCO3 | 4% | ? | -17% | 5% | i | i
CN1CCc2c(OCC(=O)N3CCC(Cc4ccccc4)CC3)cccc2C1=O | -2% | -26% | -26% | 19% | 18µM* | ?
Cc1ccc(CNC(=O)CCc2c(C)nc3c4c(C)cc(C)nc4nn3c2C)cc1 | · | · | · | · | i | i
CCc1cc(=O)oc2cc(C)c(CN3CCCCC3)c(O)c12 | -5% | -5% | -1% | 23% | i | 16µM*
OC[C@@H]1[C@@H](c2ccccc2)C(c2cccc(Cl)c2)=NN1c1ccccc1 | ? | 12µM* | ? | ? | ? | ?
CCOC(=O)c1[nH]c2ccc(OC)cc2c1NC(=S)N1CCN(c2ccc(F)cc2)CC1 | -6% | -18% | -20% | 5% | i | i
Cc1ccc(NC(=O)N2CCC(n3c(C)nc4cccnc43)CC2)c(Cl)c1 | · | · | · | · | i | i
NSc1nc(N)c2nc(-c3ccccc3)c(-c3ccccc3)nc2n1 | -39% | -7% | -5% | -36% | ? | i
Cc1ccc(Cl)c(NC(=O)COC(=O)c2ccccc2C(=O)c2ccc(Cl)c([N+](=O)[O-])c2)c1Cl | 3.7µM* | ? | ? | 2.6µM* | ? | i
CSc1ccccc1NC(=O)c1cc(-c2cccnc2)nc2ccc(Br)cc12 | 3% | -4% | 2% | 16µM* | ? | ?
CCc1ccc(-n2c(SCC(=O)c3ccc4c(c3)NC(=O)CO4)nc3ccccc3c2=O)cc1 | 1% | 0% | 8% | -4% | 21µM* | ?
CCOC(=O)C1(Cc2ccc(OC)cc2)CCN(C(=O)c2cccc3nccnc23)CC1 | -3% | -3% | -2% | -3% | i | ?
O=C(COC(=O)c1ccccc1[N+](=O)[O-])NCCCc1ccccc1 | -15% | 13% | -3% | 18µM* | i | i
COC(=O)c1ccccc1NC(=O)N1CCCC1 | 1% | 7% | -11% | -4% | i | ?
CCOC(=O)c1cnc2cc(-c3ccc(Br)cc3)nn2c1C | -9% | 22% | 13% | 0% | i | i
COc1ccc(-c2csc3nc(-c4ccccc4OC)oc(=O)c23)cc1 | 16µM* | ? | ? | 21µM* | i | i
CC(C=NNc1ccc([N+](=O)[O-])cn1)=Cc1ccccc1 | ? | 9% | 8% | 9% | i | i
CCCN1CCN(CCCNC(=O)c2cnn(-c3ccc(F)cc3)c2-n2cccc2)CC1 | · | · | · | · | i | i
CCCCCn1c(=NC(C)=O)c(C#N)cc2c(=O)n3ccccc3nc21 | ? | 20% | 10% | ? | i | i
Cc1nc2c(c(=O)c3ccccc3n2C)c(=O)n1C1CCCCCC1 | -8% | 0% | -3% | -3% | i | i
CC[N+](C)(C)c1ccc(/C=C/c2ccncc2)cc1 | · | · | · | · | 2.3µM* | i
O=C(C[n+]1cc(-c2ccccc2)n2c1CCC2)Nc1nc(-c2ccc(F)cc2)cs1 | 0% | -10% | -7% | 8% | 21µM* | i
CCOC(=O)C1=C(N)n2c(s/c(=C/c3ccco3)c2=O)=C(C(=O)OC)C1c1ccco1 (centres undefined) | 13µM* | 13µM* | 15µM* | 6.5µM* | 8.2µM* | ?
O=C(/C=C/c1ccccc1Cl)c1ccc(O)cc1 | ? | -2% | ? | ? | i | ?
CC(=O)N(C)c1ccc(/C=C2\C=Cc3ccccc32)cc1 | · | · | · | · | i | i
